From PubChem
MBD2 DNA inh: MBD2-methylated oligo binding inhibition; inhibition, % at 4.4 µM; Q9UBB5; TR-FRET, MBD2 binding to methylated oligonucleotide; hit rate 0.31% among 370,000; AID 686964; in the data active = inhibition above about 13%
Target sequence (Q9UBB5 whole entry, looked up): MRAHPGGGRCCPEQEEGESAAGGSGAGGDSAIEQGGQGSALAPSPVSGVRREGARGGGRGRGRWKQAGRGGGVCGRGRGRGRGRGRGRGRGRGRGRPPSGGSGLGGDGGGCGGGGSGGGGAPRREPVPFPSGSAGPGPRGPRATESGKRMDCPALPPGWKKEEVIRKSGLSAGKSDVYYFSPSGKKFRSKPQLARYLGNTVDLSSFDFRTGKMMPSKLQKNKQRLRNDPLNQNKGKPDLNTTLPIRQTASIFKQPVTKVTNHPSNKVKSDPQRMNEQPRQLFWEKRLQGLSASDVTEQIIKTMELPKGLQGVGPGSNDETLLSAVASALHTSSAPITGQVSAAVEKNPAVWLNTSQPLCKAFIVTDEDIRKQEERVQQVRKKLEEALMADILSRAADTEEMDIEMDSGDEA
UHRF1 binding: human UHRF1 methylated DNA binding inhibitors; UHRF1 binding to methylated oligo, TR-FRET; inhibition, % at 4.4 µM; hit rate 0.75% among 370,000; AID 687016; in the data active = inhibition above about 21%;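 note: UHRF1 SRA domain binding a hemimethylated CpG hairpin DNA probe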
PLCb3 inh: PLC-beta3 (human) inhibition, primary screen | Q01970 | Purified PLC-beta3, fluorogenic substrate, fluorescence | inhibition, % at 12.2 µM | hit rate 0.18% among 370,000 | AID 720704
PLC-gamma1 inh: PLC-gamma1 (human) inhibition, primary screen. P19174. purified PLC-gamma1, fluorogenic substrate, fluorescence. inhibition, % at 12.2 µM. hit rate 0.84% among 370,000. AID 720700; in the data active = inhibition above about 9.5%
LEDGF integ inh: blocks HIV-1 LEDGF/p75-dependent DNA integration; TR-FRET IN-LEDGF/p75 DNA integration, Eu/Cy5; inhibition, % at 3.7 µM; hit rate 0.64% among 370,000; AID 743269;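 active = inhibition above the screen-wide mean plus 3 SD, cut at about 13% in these data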;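 note: signal is the Cy5 over europium emission ratio at 671 and 618 nm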
PLCg1 ctr: PLC-gamma1 inhibition, counter-screen for PLC-beta3 hits | inhibition, % at 12.3 µM | shares compounds with PLC-gamma1 inh | hit rate 3.1% among 3,300 | purified PLC-gamma1, fluorogenic substrate, fluorescence | AID 743258; in the data active = inhibition above about 9.5%
PLCb3 confirm: confirmation of human PLC-beta3 inhibitors; shares compounds with PLC-gamma1 inh; hit rate 1% among 3,300; inhibition, % at 12.3 µM; purified PLC-beta3, fluorogenic substrate fluorescence
Of the large screens only hits and unclear results are named; the others gave an inactive call (follow-up assays come after a bar, where shown). Rows were chosen to be rich in hits. Some 2.4% of all compounds tested hit in one or more screens of this group. Cut-off read from the data, not from the text of the source, unless noted: active = inhibition above about 11%; inactive = the rest.

CCOC(=O)c1oc2cc(O)cc(C)c2c(=O)c1-c1cscn1	PLCb3 inh 12 | PLCg1 ctr inactive | PLCb3 confirm inactive
O=C(NCc1cccs1)NC1CCCCC1	PLC-gamma1 inh 9.8 | PLCg1 ctr inactive | PLCb3 confirm inactive
OCC1OC(n2cnc3c(=S)nc[nH]c32)CC1O (stereo not drawn)	PLC-gamma1 inh 10 | PLCg1 ctr inactive | PLCb3 confirm inactive
O=C(NCC(=O)N(c1ccccc1)C(C(=O)NC1CCCC1)c1cccnc1)c1ccco1 (stereo not drawn)	PLC-gamma1 inh 10 | PLCg1 ctr inactive | PLCb3 confirm inactive
O=C(COc1ccc(S(=O)(=O)N2CCCC2)cc1Cl)NC1CCCC1	PLC-gamma1 inh 13 | PLCg1 ctr inactive | PLCb3 confirm inactive
O=C(CSc1nc2ncccc2[nH]1)NCc1ccco1	none
Nc1[nH]c(C(=O)c2ccccc2)c(-c2ccncc2)c1C(=O)NC1CC1	PLC-gamma1 inh 10 | PLCg1 ctr inactive | PLCb3 confirm inactive
COc1ccc(N2CCCN(CC(=O)Nc3ccccc3C)CC2)cc1	none
O=C1CCCN2N=C(SCC(=O)N3N=C(c4ccc(Br)cc4)CC3c3ccc(F)cc3)SC2=N1 (stereo not drawn)	PLC-gamma1 inh 14 | PLCg1 ctr inactive | PLCb3 confirm inactive
Cc1ccc(S(=O)(=O)N2CCC(=O)N(C(COCc3cccc(C)c3)C(C)C)CC2)cc1 (stereo not drawn)	PLC-gamma1 inh 11 | PLCg1 ctr inactive | PLCb3 confirm inactive
O=C(COC(=O)/C=C/c1ccco1)NCc1ccccc1	none
CCOC(=O)Nc1cc(=O)c([N+](=O)[O-])c(N)[nH]1	PLCb3 inh 13 | PLCg1 ctr inactive | PLCb3 confirm inactive
CN1CCN(CCc2nc3cc(NC(=O)COc4ccccc4)ccc3n2C)CC1	none
O=C(NC1CCC1)c1ccc(C#CC2CC2)c[n+]1[O-]	none
COc1ccc(NC(=O)Cn2c(C(C)C)nc(C)cc2=O)cc1Cl	PLC-gamma1 inh 10 | PLCg1 ctr inactive | PLCb3 confirm inactive
CN(CCCOC(=O)CC1C=CCC1)C1CN(Cc2cn(Cc3ccccc3Cl)nn2)S(=O)(=O)C1 (stereo not drawn)	none
O=C(CCc1nnc(Cc2c[nH]c3ccccc23)o1)NC1CCCC1	PLC-gamma1 inh 12 | PLCg1 ctr inactive | PLCb3 confirm inactive
O=C(CCNc1n[nH]c(=O)[nH]c1=O)N1CCOCC1	PLC-gamma1 inh 14 | PLCg1 ctr inactive | PLCb3 confirm inactive
COC(=O)c1cccc(NC(=O)Cn2cnc3c2c(=O)n(C)c(=O)n3C)c1	none
Cc1ccc(CN2CCN(CC(=O)NCCCN3CCN(c4ccc(F)cc4)CC3)C2=O)cc1	none
Cc1ccc([N+](=O)[O-])cc1S(=O)(=O)Nc1cccc(S(=O)(=O)NC2=NCCC2)c1	PLC-gamma1 inh 9.6 | PLCg1 ctr inactive | PLCb3 confirm inactive
COc1ccc([C@@H]2[C@@H]3C(=O)N(C(C)(C)C)C(=O)[C@@H]3[C@]3(Cc4ccccc4)C(=O)N(c4cccc(Cl)c4)C(=O)N23)cc1	PLC-gamma1 inh 9.6 | PLCg1 ctr inactive | PLCb3 confirm inactive
COc1c(Cl)cc(Cl)cc1CNCc1ccccc1	PLC-gamma1 inh 11 | PLCg1 ctr inactive | PLCb3 confirm inactive
CC(=O)N1CCCc2cc(S(=O)(=O)N(C)Cc3ccccc3)ccc21	PLC-gamma1 inh 9.8 | PLCg1 ctr inactive | PLCb3 confirm inactive
Cc1cc(C(=O)COC(=O)c2ccc(F)cc2)c(C)n1C	none
CCOc1ccccc1NC(=O)c1cccc(NC2=NC3CS(=O)(=O)CC3S2)c1 (stereo not drawn)	PLC-gamma1 inh 13 | PLCg1 ctr inactive | PLCb3 confirm inactive
CC(=O)N1CCN(c2ccc(NCc3cccc4ccccc34)cc2)CC1	none
COc1ccc(N=C2SC(CC(=O)Nc3ccccc3)C(=O)N2Cc2ccco2)cc1 (stereo not drawn)	PLCb3 inh 10.7 | PLCg1 ctr inactive | PLCb3 confirm inactive
COc1ccc(Oc2c(-c3cccs3)cnn(-c3ccc(C)cc3)c2=O)cc1	none
CCOC(=O)[C@@]12CCCC3=C1N(CCC3)C(=O)[C@H]2CC(=O)NCc1cccs1	none
Cn1cc(C(=O)NC2C3CC4CC(C3)CC2C4)cn1 (stereo not drawn)	PLC-gamma1 inh 12 | PLCg1 ctr inactive | PLCb3 confirm inactive
O=C(NCCc1c[nH]c2ccccc12)OCc1cn(Cc2ccc(F)cc2F)nn1	none
COc1ccccc1NC(=O)CNC(c1ccccc1)c1ccccc1	PLC-gamma1 inh 13 | PLCg1 ctr inactive | PLCb3 confirm inactive
Cc1cccc(-c2cccc3c4c([nH]c23)[C@@H]2C[C@H](N(C)C(=O)c3ccco3)[C@H]([C@H](C)O)CN2CC4)c1	none
CCCC(=O)OCCNc1cc(SCc2ccco2)c2nonc2c1[N+](=O)[O-]	none
COC(=O)c1ccc(S(=O)(=O)N2CCC(NC(=O)CCc3ccccc3)CC2)cc1	none
O=C(Nc1ccc(F)cc1)OCc1cn(Cc2ccc(F)cc2F)nn1	none
Cc1ccc(CC2CC(=O)N(c3nc4ccccc4n3C)C2=O)cc1 (stereo not drawn)	PLC-gamma1 inh 12 | PLCg1 ctr inactive | PLCb3 confirm inactive
O=C1Nc2ccccc2C1Cc1ccccn1 (stereo not drawn)	none
Cc1ccccc1C(=O)NC1CCN(Cc2nnnn2C2CCCC2)CC1	PLC-gamma1 inh 14 | PLCg1 ctr 12 | PLCb3 confirm inactive
C=CCN1C[C@@H](COCc2ccccc2)Oc2cc(F)ccc2S1(=O)=O	none
COc1ccc(CCNC(=O)Nc2nc(C(N)Cc3ccccc3)cs2)cc1OC (stereo not drawn)	PLC-gamma1 inh 9.6 | PLCg1 ctr inactive | PLCb3 confirm inactive
O=S(=O)(NCc1ccccc1)c1ccc(Cl)cc1	none
Cn1c(=O)c2[nH]c(SCC(=O)NCCc3cccc(F)c3)nc2n(C)c1=O	none
COC(=O)C1CN(Cc2cn(Cc3ccc(F)cc3)nn2)CCS(=O)(=O)N1Cc1ccccc1 (stereo not drawn)	none
Cc1nc2ccc(S(=O)(=O)NCC(=O)NCc3cccs3)cc2s1	none
